# Results taken from the supplement of paper PMC6378613.
# Compound: Cc1ccc(-c2ccc3c(ccc4sc5c(c43)NC[C@@H](C)NC5=O)n2)cn1
# Assay: kinase activity remaining relative to vehicle control; higher = less inhibition
# Procedure: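 In vitro radiometric kinase profiling of the MK2 inhibitor PF-3644022 at 0.1, 1 and 10 µM against a panel of kinases (MRC International Centre for Kinase Profiling, Dundee). Read-out is % kinase activity remaining relative to the vehicle control, mean of n=2.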
# UniProt O14757, sequence (O14757 whole entry, looked up): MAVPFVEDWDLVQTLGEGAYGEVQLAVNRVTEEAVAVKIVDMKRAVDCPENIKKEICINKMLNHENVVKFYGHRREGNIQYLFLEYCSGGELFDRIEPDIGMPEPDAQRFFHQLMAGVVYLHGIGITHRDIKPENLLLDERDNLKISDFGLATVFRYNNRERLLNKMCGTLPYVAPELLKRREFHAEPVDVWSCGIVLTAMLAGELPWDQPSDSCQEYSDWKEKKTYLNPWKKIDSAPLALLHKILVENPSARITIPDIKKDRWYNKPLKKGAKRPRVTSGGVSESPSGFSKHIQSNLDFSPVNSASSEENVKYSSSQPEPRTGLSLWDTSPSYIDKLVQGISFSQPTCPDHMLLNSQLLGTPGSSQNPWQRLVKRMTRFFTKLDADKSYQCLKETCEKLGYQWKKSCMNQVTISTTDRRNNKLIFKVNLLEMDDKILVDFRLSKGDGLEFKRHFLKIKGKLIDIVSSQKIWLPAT
# UniProt Q96L34, sequence (Q96L34 whole entry, looked up): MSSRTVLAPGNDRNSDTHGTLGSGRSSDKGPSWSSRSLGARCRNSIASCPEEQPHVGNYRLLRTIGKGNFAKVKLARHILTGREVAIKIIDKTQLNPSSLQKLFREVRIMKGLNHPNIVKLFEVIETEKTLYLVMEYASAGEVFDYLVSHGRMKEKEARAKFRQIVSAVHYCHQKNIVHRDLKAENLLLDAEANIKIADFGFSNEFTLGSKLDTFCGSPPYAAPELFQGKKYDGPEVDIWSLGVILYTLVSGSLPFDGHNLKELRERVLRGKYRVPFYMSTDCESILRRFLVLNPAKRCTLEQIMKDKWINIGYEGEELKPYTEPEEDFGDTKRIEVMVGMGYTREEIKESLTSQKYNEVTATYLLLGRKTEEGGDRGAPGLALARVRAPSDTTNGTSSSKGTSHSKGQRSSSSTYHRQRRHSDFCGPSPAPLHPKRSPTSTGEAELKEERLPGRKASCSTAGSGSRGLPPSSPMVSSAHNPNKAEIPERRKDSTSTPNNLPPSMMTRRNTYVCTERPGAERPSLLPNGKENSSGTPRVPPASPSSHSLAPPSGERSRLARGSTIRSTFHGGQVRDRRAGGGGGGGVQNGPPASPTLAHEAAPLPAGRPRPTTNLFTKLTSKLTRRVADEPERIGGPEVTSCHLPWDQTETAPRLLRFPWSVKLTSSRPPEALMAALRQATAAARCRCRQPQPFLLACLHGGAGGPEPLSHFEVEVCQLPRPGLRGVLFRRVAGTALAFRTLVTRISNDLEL
# UniProt P53355, sequence (P53355 whole entry, looked up): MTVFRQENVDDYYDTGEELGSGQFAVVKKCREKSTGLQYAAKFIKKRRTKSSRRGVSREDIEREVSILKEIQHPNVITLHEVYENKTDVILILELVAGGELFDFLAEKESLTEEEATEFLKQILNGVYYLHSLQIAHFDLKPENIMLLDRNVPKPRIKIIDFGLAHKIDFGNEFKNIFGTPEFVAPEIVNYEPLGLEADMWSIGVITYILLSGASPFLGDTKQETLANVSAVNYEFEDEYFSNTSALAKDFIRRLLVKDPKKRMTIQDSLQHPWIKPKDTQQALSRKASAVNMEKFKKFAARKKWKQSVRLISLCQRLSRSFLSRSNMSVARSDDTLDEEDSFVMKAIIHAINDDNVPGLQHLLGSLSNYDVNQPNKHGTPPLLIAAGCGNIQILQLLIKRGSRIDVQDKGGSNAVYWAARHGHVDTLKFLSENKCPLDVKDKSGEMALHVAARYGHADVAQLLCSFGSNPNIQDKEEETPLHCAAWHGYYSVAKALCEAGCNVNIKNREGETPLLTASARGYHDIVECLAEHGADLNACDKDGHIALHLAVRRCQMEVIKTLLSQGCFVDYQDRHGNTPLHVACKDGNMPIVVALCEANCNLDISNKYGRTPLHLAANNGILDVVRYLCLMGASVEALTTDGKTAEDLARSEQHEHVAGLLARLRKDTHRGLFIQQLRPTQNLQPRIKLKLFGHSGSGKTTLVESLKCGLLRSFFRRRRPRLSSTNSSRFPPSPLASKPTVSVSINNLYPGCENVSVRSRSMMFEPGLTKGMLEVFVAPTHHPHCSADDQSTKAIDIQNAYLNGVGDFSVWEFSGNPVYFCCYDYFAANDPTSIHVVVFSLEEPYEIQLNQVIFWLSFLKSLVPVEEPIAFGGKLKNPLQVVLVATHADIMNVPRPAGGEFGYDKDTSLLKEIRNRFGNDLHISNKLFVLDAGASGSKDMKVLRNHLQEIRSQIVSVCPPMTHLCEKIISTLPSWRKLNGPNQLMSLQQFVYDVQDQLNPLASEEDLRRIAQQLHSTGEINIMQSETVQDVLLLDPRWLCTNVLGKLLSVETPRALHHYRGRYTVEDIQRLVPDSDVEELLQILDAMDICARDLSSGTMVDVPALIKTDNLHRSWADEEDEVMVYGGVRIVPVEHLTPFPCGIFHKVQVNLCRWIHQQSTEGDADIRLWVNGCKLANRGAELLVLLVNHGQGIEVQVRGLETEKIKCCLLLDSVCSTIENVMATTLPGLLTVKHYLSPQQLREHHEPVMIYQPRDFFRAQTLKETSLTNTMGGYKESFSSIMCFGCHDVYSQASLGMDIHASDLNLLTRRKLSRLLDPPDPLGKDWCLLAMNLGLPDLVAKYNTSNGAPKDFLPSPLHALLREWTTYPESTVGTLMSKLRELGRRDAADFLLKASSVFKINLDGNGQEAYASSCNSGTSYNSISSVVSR
# UniProt P07947, sequence (P07947 whole entry, looked up): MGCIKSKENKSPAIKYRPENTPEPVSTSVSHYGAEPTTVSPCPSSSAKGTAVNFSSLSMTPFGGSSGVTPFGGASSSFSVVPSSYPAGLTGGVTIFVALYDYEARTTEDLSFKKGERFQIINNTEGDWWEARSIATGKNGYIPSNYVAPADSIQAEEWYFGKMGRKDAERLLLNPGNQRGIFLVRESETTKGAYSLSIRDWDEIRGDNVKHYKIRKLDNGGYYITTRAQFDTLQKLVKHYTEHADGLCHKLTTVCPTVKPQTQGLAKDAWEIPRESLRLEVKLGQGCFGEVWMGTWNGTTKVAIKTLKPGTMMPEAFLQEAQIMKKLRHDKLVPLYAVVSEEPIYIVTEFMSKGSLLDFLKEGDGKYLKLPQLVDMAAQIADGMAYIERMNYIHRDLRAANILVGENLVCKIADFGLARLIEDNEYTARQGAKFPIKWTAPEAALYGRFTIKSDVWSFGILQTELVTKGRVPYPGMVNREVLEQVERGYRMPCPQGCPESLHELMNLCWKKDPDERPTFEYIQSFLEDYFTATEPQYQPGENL
target,measurement,setting,value
CHK1 (UniProt O14757),kinase activity remaining,inhibitor concentration 0.1 µM,139%
same,kinase activity remaining,inhibitor concentration 1 µM,109%
same,kinase activity remaining,inhibitor concentration 10 µM,112%
CK1 gamma 2,kinase activity remaining,inhibitor concentration 0.1 µM,123%
same,kinase activity remaining,inhibitor concentration 1 µM,112%
same,kinase activity remaining,inhibitor concentration 10 µM,102%
YES1 (UniProt P07947),kinase activity remaining,inhibitor concentration 0.1 µM,112%
same,kinase activity remaining,inhibitor concentration 1 µM,89%
same,kinase activity remaining,inhibitor concentration 10 µM,55%
MARK4 (UniProt Q96L34),kinase activity remaining,inhibitor concentration 0.1 µM,107%
same,kinase activity remaining,inhibitor concentration 1 µM,87%
same,kinase activity remaining,inhibitor concentration 10 µM,49%
DAPK1 (UniProt P53355),kinase activity remaining,inhibitor concentration 0.1 µM,103%
same,kinase activity remaining,inhibitor concentration 1 µM,62%
same,kinase activity remaining,inhibitor concentration 10 µM,15%
